The whole screen tested about 320,000 compounds, of which about 50 (0.02%) were called active.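 The calls were made as follows: active = GFP response relative to DMSO above a set limit, near screen average plus 3 SD (cut at about 150% in these data); inconclusive = fewer than 70 cells counted for the yeast strain; inactive = the rest.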 Shown is part of a subset that was picked to be rich in actives.
Test: modulators of AGP1-GFP expression in yeast TOR pathway, primary screen, cell-based, multiplex flow cytometry, S. cerevisiae, MLPCN library (AID 2066);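 also: median GFP channel fluorescence of the gated AGP1 strain per well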
Details: 3 h, at 10 µM, hits give high values, GFP as percent of DMSO wells

GFP response vs DMSO, active:
CN(C)S(=O)(=O)c1cc(C(=O)Nc2ccn(C)n2)c(Cl)cc1Cl 1300% [may fluoresce green], Cc1cccc(Nc2nc3c(S(=O)(=O)c4ccccc4)nnn3c3ccccc23)c1C 224% [may fluoresce green]

GFP response vs DMSO, inactive:
O=C(OCC(=O)N1CCCCCC1)c1cnc(Cl)c(Cl)c1 97.1%, Cc1ccc(C(c2nnnn2CS(=O)(=O)c2ccc(C)cc2)N2CCC(C)CC2)cc1 (stereo not given) 91.3%, CCOc1ccc2oc(C(=O)N(CC)CC(=O)Nc3ccc(NC(C)=O)cc3)c(C)c2c1 103%, O=C(O)C(F)(F)C(NCc1ccccc1)c1ccccc1 (stereo not given) 102%, CCOc1ccc(N2C(=O)CSC2=NC#N)cc1 88.3%, Cn1nnnc1SCC(=O)Nc1ccccc1C(=O)NC1CC1 102%, O=C1c2ccccc2C(=O)N1CC1c2ccccc2CCN1S(=O)(=O)c1ccccc1 (stereo not given) 96.4%, O=C(CSc1cccc[n+]1[O-])NCCCc1ccccc1 101%, CCC(C)n1c(-c2cc(OC)c(OC)c(OC)c2)nc2nc3ccccc3nc21 (stereo not given) 101%, C=CCNC(=S)/N=c1/ccccn1Cc1ccccc1 108%, Cc1nn(Cc2ccccc2)c(C)c1C(=O)N1CCN(CC(=O)Nc2ccccc2Cl)CC1 99.8%, O=C(Nc1cc(S(=O)(=O)N2CCOCC2)ccc1N1CCOCC1)c1c(F)cccc1Cl 103%, Cc1ccccc1OCC(=O)NNC(=O)c1ccc(-n2cncn2)c([N+](=O)[O-])c1 106%, Cc1ccc(S(=O)(=O)c2nnn3c2nc(N2CCN(c4ccccn4)CC2)c2ccccc23)cc1 97.1%, O=C(OCC(=O)N1CCN(C(=O)c2ccco2)CC1)c1ccc(Cl)c(Cl)c1 103%, N#Cc1ccccc1NC(=O)COc1c(Br)cc(Br)c2cccnc12 96.8%, Cc1ccc(S(=O)(=O)NC2CCCCCC2)cc1 103%, CN(C)C(CNC(=O)c1ccc(OCc2cn3ccccc3n2)cc1)c1ccco1 (stereo not given) 97.7%, CSc1ccc(S(=O)(=O)NCC(=O)OCC(=O)NC2(C#N)CCCCC2)cc1[N+](=O)[O-] 108%, S=c1nc2ccccc2c2nc(-c3cccnc3)[nH]n12 102%, COc1cc(NC(=O)CCNC(=O)Cn2ccc3ccccc3c2=O)cc(OC)c1OC 104%, CCN1C(=O)N[C@@H](c2ccccc2)[C@H](C(C)=O)[C@H]1C 81.1%, Nc1nc(NCc2ccccc2)n(-c2ccccc2)n1 99.9%, CCOC(=O)C1C(=O)NCC1c1ccccc1 (stereo not given) 109%, CC1(C)C(=O)C2(CCCCC2)C(=O)OC1c1cccs1 (stereo not given) 103%, CCCCn1nc(C(=O)N2CCc3ccccc32)c2ccccc2c1=O 98.5%, CCOc1ncccc1C(=O)OCC(=O)Nc1cccc(S(=O)(=O)N2CCCCCC2)c1 100%, CC(C)C[C@H](NC(=O)NCCc1ccc(Cl)cc1)C(=O)O 99.6%, CCCCN(C(=O)c1ccc2ccccc2c1)c1c(N)n(CCCC)c(=O)[nH]c1=O 92.5%, COc1cccc(C(=O)Nc2cc3c(cc2Br)OCCCO3)c1 92%, COc1ccc(/C(C)=N/N2CCOCC2)c(O)c1 104%, O=C(COC(=O)c1cc(S(=O)(=O)N2CCOCC2)ccc1F)NC1CC1 91.4%, CCOC(=O)c1ccccc1NC(=O)c1c(N)n(C)c(=O)[nH]c1=O 87.3%, COc1cccc(NC(=O)C(Sc2nc3ccccc3c(=O)n2CC(C)C)c2ccccc2)c1 (stereo not given) 98.7%, COc1cc(C)ccc1OCC(=O)OCC(=O)c1ccc[nH]1 100%, CCc1ccc(NC(=O)C(=O)NNC(=O)c2cccs2)cc1 107%, CC1=CC=CN2C1=NC(=O)CC2(C)C(=O)N(CC(=O)NC1CCCC1)c1ccccc1C (stereo not given) 99.9%, CC(C)(C)c1ccc(C(=O)N2CCN(CCNC(=O)C(=O)Nc3ccc(F)cc3)CC2)cc1 100%, Cc1cc(C)nc(N2C(=O)CC(Cc3ccccc3)C2=O)n1 (stereo not given) 112%, O=C(O)c1cccc(S(=O)(=O)N2CC=C(c3ccccc3)CC2)c1 101%, COc1ccc(S(=O)(=O)N(C)C[C@@H]2Oc3ccc(NS(=O)(=O)c4cn(C)cn4)cc3C(=O)N([C@@H](C)CO)C[C@@H]2C)cc1 91.3%, Cc1c(Cl)c([N+](=O)[O-])nn1Cc1ccc(C(=O)N/N=C\c2cc(Cl)ccc2O)o1 99.4%, CCOC(=O)C(C)n1cnc2scc(-c3ccc(C)c(C)c3)c2c1=O (stereo not given) 93.8%, CCN(CC)CCNS(=O)(=O)c1ccc(/C=C/C(=O)O)cc1 98.4%, Cc1ccc2cc(C)c(N3CCC(C)CC3)nc2c1 108%, CC(=O)C[C@H](O)CC(=O)[C@@H]1OC(=O)[C@@H](C)C/C=C\Cc2ccccc21 98.2%, COCCn1c(SCC(=O)Nc2ccccc2F)nc2c(c1=O)SCC2 96.5%, CCn1cc(C(=O)Nc2cc(C)ccc2C)c(=O)c2ccc(C)nc21 108%, Cc1ccc(S(=O)(=O)NCC(=O)N(CC(=O)NCC2CCCO2)c2cccc(F)c2)cc1 (stereo not given) 114%, C#CCO[C@@H]1C[C@H](n2cnc3c(=O)[nH]c(NC(=O)C(C)C)nc32)O[C@@H]1CO 87.2%, Cn1nnnc1SCC(=O)Nc1cccc(S(=O)(=O)N2CCCCC2)c1 77.3%, C=CCC(C(=O)c1ccccc1)[N+](C)(C)CC=C (stereo not given) 96.9%, Cc1ccc(S(=O)(=O)Nc2ccc3c(c2)C(=O)N([C@H](C)CO)C[C@@H](C)[C@@H](CN(C)C(=O)Nc2cccc4ccccc24)O3)cc1 96.4%, O=C(Nc1nccs1)c1cc(S(=O)(=O)N2CCOCC2)c(Cl)cc1Cl 100%, CC(c1ccccn1)N(C)C(=O)c1ccc2nc(Cc3cccc(Cl)c3)oc2c1 (stereo not given) 103%, CCOc1ccc(C2NC(=S)NC3=C2CCc2ccccc23)cc1 (stereo not given) 103%, Cc1cc(C(F)(F)F)nn1CC(=O)N1CCCC1 97.4%, CCC(C)(C)NC(=O)C(c1ccc(O)cc1)N(Cc1ccco1)C(=O)CCC(=O)Nc1ccccn1 (stereo not given) 100%, Cn1nccc1C(=O)NC1CCCc2c1cnn2-c1ccc(F)cc1F (stereo not given) 95.7%, COC(=O)c1cc(NC(=O)c2cc(C(C)(C)C)nn2Cc2cccc(C)c2)ccc1N1CCOCC1 97%, O=C(NCc1ccc(F)cc1)C1CCN(C(=O)Nc2ccc(F)cc2)CC1 96.4%, CC1=CC(C)(C)NC(=S)N1NC(=O)c1ccccc1Cl 109%, Cc1nn2cc(-c3ccc(Cl)cc3)cnc2c1Br 102%, CCc1ccc(-c2cc3c(=O)n(CC(=O)NCCCN4CCN(Cc5ccccc5)CC4)nc(C)n3n2)cc1 102%, Cc1cc(C)c(NC(=S)N2CCCC2C(=O)O)c(C)c1 (stereo not given) 102%, O=C1CCC/C=C/C[C@@H](CC(=O)N(CCO)Cc2ccccc2)C(=O)NC[C@H](c2ccccc2)O1 96.8%, O=C1[C@@H]2C(c3cccnc3)=NO[C@@H]2C(=O)N1c1ccc(Cl)cc1Cl 112%, Cc1ccc(C)c(NC(=O)CCC(=O)N/N=C2/CC(=O)CC(C)(C)C2)c1 96.2%, CCOC(=O)N1CCC(NC(=O)CN2C(=O)COc3ccc(C(C)(C)C)cc32)CC1 88.7%, Cc1ccc(NC(=O)CSc2nn3c(=O)c(C)nnc3s2)cc1Cl 93.9%, O=c1cc(Cl)c2ccccc2n1-c1ccccc1 103%, O=C(Nc1ccc(F)cc1)C1CCCN(S(=O)(=O)c2ccc(-n3cnnn3)cc2)C1 (stereo not given) 102%, COc1ccccc1OCc1ccc(C(=O)NC(C)c2ccccc2)o1 (stereo not given) 95.8%, Cc1ccc(Oc2cc(NC(=O)CCCn3nc(C)c([N+](=O)[O-])c3C)cc([N+](=O)[O-])c2)cc1 95.5%, CCC1(C)Cc2c(sc3nnn(CC(=O)Nc4ccc(Cl)cc4)c(=O)c23)CO1 (stereo not given) 98%, Cc1nnc(CN(C)Cc2cn[nH]c2-c2ccc(-c3ccccc3)cc2)o1 108%, Cc1cccc(C)c1NC(=O)C1(N(C(=O)c2ccccn2)c2ccc(O)cc2)CCCCC1 97.2%, O=C(CN1CCN(S(=O)(=O)c2cc(Cl)ccc2Cl)CC1)c1ccc(O)c(O)c1 94.9%, N#C/C=C/N1CCN(Cc2ccc3c(c2)OCO3)CC1 93%, Cc1cccc(CSc2nc3c(c(=O)n2C)SCC3)c1 91.2%, CN(C)N(C)C(=O)C(O)(c1ccccc1)c1ccccc1 109%, CCN(CC)CCCNC(=O)c1c(O)c2cc(F)cc3c2n(c1=O)C(C)CC3 (stereo not given) 88.3%, O=C(CCCOc1ccccc1)NNC(=O)c1ccc(Cl)cc1 109%, Cc1ccc2c(=O)cc(C(=O)NCCc3ccc(S(N)(=O)=O)cc3)oc2c1C 93.5%, COC(c1ccccc1)(c1ccccc1)C(Oc1nc(C)cc(C)n1)C(=O)O (stereo not given) 98.3%, CS(=O)(=O)Nc1ccccc1C(=O)OCC(=O)NC1CC1 106%, Cc1ccc(NC(=O)Cn2cccc2C2=NC(c3ccccc3)CO2)c(C)c1 (stereo not given) 103%, COc1ccc(C(C)(C)C)cc1NC(=O)CCN1C(=O)C2CCCCC2C1=O (stereo not given) 112%

Source: PubChem BioAssay AID2066 (NMMLSC, 2009)
